From PubChem BioAssay AID1159580 (chemical genetic matrix, 2015)
Hit rate of the full screen: of about 5,500 compounds, about 2,000 (36%) were called active. About 18% were inconclusive and are not listed. Rule as the data show it: active = normalized growth mostly below about 0.91 (no sharp cut-off); inconclusive = no clear call, values can overlap the other calls; inactive = mostly above about 0.92. The list shows a part of the results.

Experiment: chemical genetic growth profiling, strain panel (AID 1159580);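 also: tested at 20 µM; growth read once vehicle control cultures reached saturation at 30 °C; 1 = growth at the plate median or of vehicle wells; lower values mean less growth of the strain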
Conditions: S. cerevisiae deletion strains, growth OD
[1] = locus YHR030C, strain SLT2, hits give low values
[2] = locus YHR079C, strain IRE1, hits give low values
[3] = locus YJL095W, strain BCK1, hits give low values
[4] = locus YJR066W, strain TOR1, hits give low values
[5] = locus YLR113W, strain HOG1, hits give low values
[6] = locus YNL183C, strain NPR1, hits give low values
[7] = locus YOR231W, strain MKK1, hits give low values
[8] = locus YPL256C, strain CLN2, hits give low values
[9] = locus YAR019C, strain CDC15, hits give low values
[10] = locus YBL105C, strain PKC1, hits give low values
[11] = locus YBR135W, strain CKS1, hits give low values
[12] = locus YBR136W, strain MEC1, hits give low values
[13] = locus YBR160W, strain CDC28, hits give low values
[14] = locus YDL017W, strain CDC7, hits give low values
[15] = locus YDL028C, strain MPS1, hits give low values
[16] = locus YDL101C, strain DUN1, hits give low values
[17] = locus YDL108W, strain KIN28, hits give low values
[18] = locus YDL132W, strain cdc53, hits give low values
[19] = locus YDL214C, strain PRR2, hits give low values
[20] = locus YDR052C, strain DBF4, hits give low values
[21] = locus YDR054C, strain cdc34, hits give low values
[22] = locus YDR226W, strain ADK1, hits give low values
[23] = locus YDR477W, strain SNF1, hits give low values
[24] = locus YER123W, strain YCK3, hits give low values
[25] = locus YER133W, strain GLC7, hits give low values
[26] = locus YFL009W, strain cdc4, hits give low values
[27] = locus YFL029C, strain CAK1, hits give low values
[28] = locus YFR003C, strain YPI1, hits give low values
[29] = locus YFR019W, strain FAB1, hits give low values
[30] = locus YFR028C, strain CDC14, hits give low values
[31] = locus YGR040W, strain KSS1, hits give low values
[32] = locus YGR052W, strain FMP48, hits give low values
[33] = locus YGR092W, strain DBF2, hits give low values
[34] = locus YHR082C, strain KSP1, hits give low values
[35] = locus YHR205W, strain SCH9, hits give low values
[36] = locus YIL147C, strain SLN1, hits give low values
[37] = locus YJL128C, strain PBS2, hits give low values
[38] = locus YJL157C, strain FAR1, hits give low values
[39] = locus YJR016C, strain ILV3, hits give low values
[40] = locus YJR066W, strain TOR1 (second series), hits give low values
[41] = locus YKL048C, strain ELM1, hits give low values
[42] = locus YKL067W, strain YNK1, hits give low values
[43] = locus YKL101W, strain HSL1, hits give low values
[44] = locus YKL193C, strain SDS22, hits give low values
[45] = locus YKL203C, strain TOR2, hits give low values
[46] = locus YLR133W, strain CKI1, hits give low values
[47] = locus YLR403W, strain SFP1, hits give low values
[48] = locus YML070W, strain DAK1, hits give low values
[49] = locus YMR001C, strain CDC5, hits give low values
[50] = locus YMR205C, strain PFK2 (second series), hits give low values
[51] = locus YMR277W, strain FCP1, hits give low values
[52] = locus YNL006W, strain LST8, hits give low values
[53] = locus YNL020C, strain ARK1, hits give low values
[54] = locus YNL161W, strain CBK1, hits give low values
[55] = locus YNL207W, strain RIO2, hits give low values
[56] = locus YNL222W, strain SSU72, hits give low values
[57] = locus YNL307C, strain MCK1 (second series), hits give low values
[58] = locus YOL078W, strain AVO1, hits give low values
[59] = locus YOL136C, strain PFK27, hits give low values
[60] = locus YOR061W, strain CKA2, hits give low values
[61] = locus YOR119C, strain RIO1, hits give low values
[62] = locus YOR329C, strain SCD5, hits give low values
[63] = locus YPL031C, strain PHO85, hits give low values
[64] = locus YPL153C, strain RAD53, hits give low values
[65] = locus YPL204W, strain HRR25, hits give low values
[66] = locus YPL209C, strain IPL1, hits give low values
[67] = locus YPR025C, strain CCL1, hits give low values
[68] = locus YPR106W, strain ISR1, hits give low values
[69] = locus YPR111W, strain DBF20, hits give low values
[70] = strain NNK1, hits give low values
[71] = strain TSCII, hits give low values

Measured: normalized growth

CC(N)C12CC3CC(CC(C3)C1)C2 (stereo unspecified)
inactive: [1] 0.992 | [2] 0.977 | [3] 0.989 | [4] 0.935 | [5] 1.02 | [6] 0.944 | [7] 1.01 | [8] 0.979

CC(C)(C)C(=O)NC(=S)N/N=C\c1cc(Cl)cc(Cl)c1O
active: [19] 0.333 | [23] 0.566 | [24] 0.167 | [25] 0.48 | [29] 0.365 | [31] 0.546 | [32] 0.346 | [33] 0.165 | [1] 0.278 | [2] 0.144 | [34] 0.277 | [35] 0.248 | [3] 0.2 | [38] 0.215 | [40] 0.149 | [4] 0.182 | [41] 0.439 | [42] 0.286 | [43] 0.237 | [45] 0.332 | [5] 0.245 | [46] 0.224 | [47] 0.35 | [48] 0.285 | [50] 0.221 | [53] 0.19 | [6] 0.269 | [57] 0.18 | [59] 0.242 | [60] 0.245 | [61] 0.547 | [7] 0.173 | [63] 0.498 | [64] 0.27 | [65] 0.249 | [8] 0.285 | [71] 0.768
inactive: [9] 0.924 | [10] 0.937 | [11] 0.907 | [12] 0.936 | [13] 0.94 | [14] 0.94 | [15] 0.927 | [16] 0.949 | [17] 0.936 | [18] 0.961 | [20] 0.945 | [21] 0.918 | [22] 0.958 | [26] 0.924 | [27] 0.923 | [28] 0.947 | [30] 0.938 | [36] 0.933 | [37] 0.974 | [39] 0.922 | [44] 0.921 | [49] 0.919 | [51] 0.926 | [52] 0.924 | [54] 0.932 | [55] 0.953 | [56] 0.926 | [58] 0.916 | [62] 0.949 | [66] 0.93 | [67] 0.928 | [68] 0.969 | [69] 0.954 | [70] 0.958

COCCCNC(=S)N/N=C\c1cc(Cl)cc(Cl)c1O
inactive: [9] 0.958 | [10] 0.946 | [11] 0.957 | [12] 0.956 | [13] 0.965 | [14] 0.951 | [15] 0.951 | [16] 0.959 | [17] 0.961 | [18] 0.958 | [19] 0.942 | [20] 0.956 | [21] 0.947 | [22] 0.951 | [23] 0.914 | [24] 0.944 | [25] 0.924 | [26] 0.952 | [27] 0.958 | [28] 0.954 | [29] 0.962 | [30] 0.968 | [31] 0.927 | [32] 0.942 | [33] 0.783 | [2] 0.903 | [34] 0.983 | [35] 0.853 | [36] 0.957 | [3] 0.904 | [37] 0.924 | [38] 0.918 | [39] 0.957 | [40] 0.887 | [4] 0.957 | [41] 0.936 | [42] 0.953 | [43] 0.946 | [44] 0.953 | [45] 0.953 | [5] 0.904 | [46] 0.924 | [47] 0.889 | [48] 0.95 | [49] 0.956 | [50] 0.943 | [51] 0.962 | [52] 0.963 | [53] 0.903 | [54] 0.959 | [6] 0.988 | [55] 0.957 | [56] 0.962 | [57] 0.909 | [58] 0.962 | [59] 0.953 | [60] 0.951 | [61] 0.989 | [7] 0.943 | [62] 0.96 | [63] 0.904 | [64] 0.903 | [65] 0.882 | [66] 0.962 | [67] 0.961 | [68] 0.955 | [69] 0.96 | [70] 0.955 | [71] 0.956
active: [1] 0.797 | [8] 0.859

CCCCNC(=S)N/N=C\c1cc(Cl)cc(Cl)c1O
inactive: [9] 0.929 | [10] 0.928 | [11] 0.922 | [12] 0.924 | [13] 0.941 | [14] 0.926 | [15] 0.926 | [16] 0.97 | [17] 0.922 | [18] 0.917 | [20] 0.941 | [21] 0.914 | [22] 0.924 | [26] 0.913 | [27] 0.936 | [28] 0.918 | [29] 0.785 | [30] 0.924 | [2] 0.601 | [36] 0.923 | [37] 0.897 | [39] 0.922 | [44] 0.916 | [49] 0.913 | [51] 0.905 | [52] 0.934 | [54] 0.932 | [55] 0.922 | [56] 0.933 | [58] 0.912 | [59] 0.713 | [7] 0.591 | [62] 0.924 | [66] 0.928 | [67] 0.931 | [68] 0.908 | [69] 0.933 | [71] 0.918
active: [19] 0.65 | [23] 0.513 | [24] 0.519 | [25] 0.601 | [31] 0.531 | [32] 0.195 | [33] 0.35 | [1] 0.275 | [34] 0.242 | [35] 0.236 | [3] 0.352 | [38] 0.63 | [40] 0.58 | [4] 0.289 | [41] 0.637 | [42] 0.676 | [43] 0.385 | [45] 0.249 | [5] 0.444 | [46] 0.49 | [47] 0.302 | [48] 0.603 | [50] 0.603 | [53] 0.44 | [6] 0.318 | [57] 0.362 | [60] 0.538 | [61] 0.343 | [63] 0.477 | [64] 0.495 | [65] 0.488 | [8] 0.457 | [70] 0.787
